± gives the standard deviation of the averaged measurements.
Assays:
DLD1 [1] = assay: cell viability (CellTiter-Glo) relative to plate median (fraction of plate median); higher = more viable cells; conditions: 5 µM; treatment time 24 h; reporter: 7TFP
Method in brief: (§1)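 Luminescence, normalised well by well to the plate median, is tabulated as a mean of independent replicates. There were two replicates, run on colorectal cancer lines stably transduced with lentiviral TCF/Wnt firefly luciferase reporters and dosed with library compounds at a final 5 µM for 24 h. Readouts were firefly luciferase or CellTiterGlo on parallel plates.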

HCT116 = assay: as above; conditions: 5 µM; treatment time 24 h; reporter: TCF4/Wnt
Method in brief: as §1

SW480 [2] = assay: as above; conditions: 5 µM; treatment time 24 h; reporter: 7TFP
Method in brief: as §1

DLD1 [3] = assay: TCF/Wnt firefly luciferase reporter signal relative to plate median (fraction of plate median); higher = higher Wnt reporter signal; conditions: 5 µM; treatment time 24 h; reporter: 7TFP
Method in brief: as §1

SW480 [4] = assay: as above; conditions: 5 µM; treatment time 24 h; reporter: 7TFP
Method in brief: as §1

| SMILES | cell viability (DLD1 [1]) | cell viability (HCT116) | cell viability (SW480 [2]) | TCF/Wnt firefly luciferase reporter signal (DLD1 [3]) | TCF/Wnt firefly luciferase reporter signal (SW480 [4]) |
| --- | --- | --- | --- | --- | --- |
| c1coc(CNc2ncnc3[nH]cnc23)c1 | 0.913 ± 0.09 | 0.845 ± 0.17 | 0.958 ± 0.04 | 0.996 ± 0.1 | 1.04 ± 0.042 |
| NCC[C@H](O)C(=O)N[C@@H]1C[C@H](N)[C@@H](O[C@H]2O[C@H](CN)[C@@H](O)[C@H](O)[C@H]2O)[C@H](O)[C@H]1O[C@H]1O[C@H](CO)[C@@H](O)[C@H](N)[C@H]1O | 1.01 ± 0.014 | 1 ± 0.037 | 0.995 ± 0.036 | 0.821 ± 0.11 | 0.905 ± 0.12 |
| COc1ccc(C[C@H](N)C(=O)N[C@H]2[C@@H](O)[C@H](n3cnc4c(N(C)C)ncnc43)O[C@@H]2CO)cc1 | 0.892 ± 0.1 | 0.908 ± 0.04 | 0.9485 ± 0.00071 | 0.999 ± 0.03 | 1.05 ± 0.042 |
| O=C(NC(Cc1cc(=O)[nH]c2ccccc12)C(=O)O)c1ccc(Cl)cc1 (stereo not given) | 0.93 ± 0.0071 | 0.975 ± 0.026 | 0.931 ± 0.024 | 0.909 ± 0.064 | 0.818 ± 0.069 |
| CCn1cc(C(=O)O)c(=O)c2cc(F)c(N3CCNCC3)cc21 | 0.944 ± 0.061 | 0.98 ± 0.18 | 0.926 ± 0.0014 | 1.19 ± 0.042 | 1.07 ± 0.071 |
| Oc1c(Br)cc(Br)c2cccnc12 | 1.02 ± 0.021 | 1.07 ± 0.071 | 0.965 ± 0.064 | 1.24 ± 0.014 | 1.12 ± 0.028 |
| CCCCCC(C)N (stereo not given) | 1.02 ± 0.066 | 1.09 ± 0.021 | 0.954 ± 0.0099 | 1.14 ± 0.078 | 1.08 ± 0.057 |
| C/C=C/CCC(=O)c1cc(C)c(O)cc1O [Sohirnone A] | 1.04 ± 0.09 | 1.06 ± 0.1 | 0.9585 ± 0.0078 | 1.02 ± 0.082 | 0.969 ± 0.044 |
| O=c1cc(-c2ccccc2)oc2cc(O)c(O)c(O)c12 | 1.08 ± 0.021 | 1.06 ± 0.042 | 1.12 ± 0.035 | 0.927 ± 0.073 | 1.02 ± 0.037 |
| CC(C)[C@H](NC(=O)[C@@H]1CCCN1)C(=O)N1CCNC(=O)C1=O [Prolyl-valyl-diketopiperazine] | 1.04 ± 0.12 | 1.14 ± 0.092 | 1.07 ± 0.05 | 0.919 ± 0.013 | 0.962 ± 0.021 |
| C[C@H]1CC2C3CCC4=CC(=O)C=C[C@]4(C)[C@@]3(F)[C@@H](O)C[C@]2(C)[C@@]1(O)C(=O)COP(=O)(O)O (stereo not given in full) | 0.93 ± 0.063 | 0.942 ± 0.028 | 0.952 ± 0.029 | 1.03 ± 0.09 | 1.06 ± 0.028 |
| COc1cc([C@@H]2c3cc4c(cc3[C@@H](O[C@@H]3O[C@@H]5CO[C@@H](C)O[C@H]5[C@H](O)[C@H]3O)[C@H]3COC(=O)[C@H]23)OCO4)cc(OC)c1O | 1.03 ± 0.028 | 0.895 ± 0.12 | 1.03 ± 0.042 | 0.815 ± 0.14 | 0.879 ± 0.12 |
| COC(=O)N/N=C/c1c[n+]([O-])c2ccccc2[n+]1[O-] | 0.917 ± 0.13 | 0.998 ± 0.2 | 0.974 ± 0.021 | 0.919 ± 0.064 | 0.9245 ± 0.0092 |
| C=C(CC[C@@H](C(=O)O)[C@H]1CC[C@@]2(C)C3=C(CC[C@]12C)[C@@]1(C)CC[C@H](O)C(C)(C)[C@@H]1CC3)C(C)C [Eburicoic acid] | 0.994 ± 0.052 | 0.923 ± 0.15 | 1.01 ± 0.03 | 0.878 ± 0.023 | 0.983 ± 0.013 |
| Nc1nc(=O)c2[nH]c(=O)cnc2[nH]1 | 1.01 ± 0.14 | 1.06 ± 0.078 | 0.954 ± 0.018 | 0.981 ± 0.098 | 0.987 ± 0.075 |
| O=C1C=C(O)C(=O)c2ccccc21 | 1.025 ± 0.0071 | 1.06 ± 0.035 | 1.02 ± 0.047 | 0.947 ± 0.09 | 0.985 ± 0.11 |
| C[C@@H]1CC(=O)c2c(ccc3c2C(=O)c2cccc(O)c2C3=O)C1 [Ochromycinone (Isoform C, Compound ID 7613)] | 1.02 ± 0.091 | 1.08 ± 0.099 | 1.1 ± 0.064 | 1.09 ± 0.13 | 1.04 ± 0.11 |
| CC(C)[C@@H]1CC[C@@H](C)CC1=O | 1.01 ± 0.033 | 1.16 ± 0.11 | 1.04 ± 0.028 | 0.906 ± 0.087 | 0.904 ± 0.037 |
| CN1CCN(CC(=O)N2c3ccccc3C(=O)Nc3cccnc32)CC1 | 0.944 ± 0.022 | 1 ± 0.067 | 0.9405 ± 0.0035 | 0.796 ± 0.014 | 0.813 ± 0.0099 |
| CC(C)C1=CC2=CC[C@@H]3[C@](C)(CCC[C@@]3(C)C(=O)O)[C@H]2CC1 | 0.967 ± 0.09 | 0.97 ± 0.013 | 0.897 ± 0.012 | 1.1 ± 0.11 | 0.912 ± 0.09 |
| CN(C)CCCC1(c2ccc(F)cc2)OCc2cc(C#N)ccc21 (stereo not given) | 1.02 ± 0.044 | 1.01 ± 0.061 | 0.996 ± 0.048 | 0.964 ± 0.0014 | 1.01 ± 0.1 |
| O=C(CCCCCCCCCCCCC1CCCC1)Nc1ccc(S(=O)(=O)c2ccc(NC(=O)CCCCCCCCCCCCC3CCCC3)cc2)cc1 | 1.02 ± 0.062 | 1.04 ± 0.087 | 1.03 ± 0.028 | 1.01 ± 0.12 | 1 ± 0.036 |
| C/C=C/C1=CC(=O)[C@@H](O)[C@@H]1O [Terrein] | 0.964 ± 0.066 | 1.03 ± 0.014 | 0.986 ± 0.011 | 1.25 ± 0.085 | 1.1 ± 0.11 |
| O=C(O)c1c[nH]c2ccccc12 [Indole-3-carboxylic acid] | 0.977 ± 0.011 | 0.868 ± 0.083 | 0.9405 ± 0.005 | 0.83 ± 0.12 | 0.968 ± 0.21 |
| O=c1cc(CO)occ1O [Kojic acid (Biofocus)] | 0.943 ± 0.08 | 1.02 ± 0.083 | 0.994 ± 0.093 | 1.21 ± 0.13 | 1.12 ± 0.035 |
| Cn1c([N+](=O)[O-])cnc1COC(N)=O | 0.999 ± 0.072 | 1.07 ± 0.071 | 1.03 ± 0.014 | 1.05 ± 0.028 | 0.996 ± 0.12 |
| O=C(O)c1c2ccccc2cc2ccccc12 | 0.959 ± 0.043 | 1.02 ± 0.13 | 1.01 ± 0.052 | 0.934 ± 0.064 | 0.872 ± 0.073 |
